Results as given in PubChem BioAssay (NCATS).
Records with an inconclusive call do not appear. A call without a number means that no potency is given here. The source holds several records for some structures; these can differ, active in one and inactive in another. Calls of active or inactive are those of the source. Unless noted, calls follow the shape of the dose curve; as a rule, active = well fitted curve in the direction sought with a large enough effect; inconclusive = small, poorly fitted or top-dose-only effect, or another doubt; inactive = no such curve, though single readings can be large; an effect the other way counts as inactive or inconclusive.

Experiments:
[1] = target: Ubiquitin carboxyl-terminal hydrolase 2 (Homo sapiens) (UniProt O75604); experiment: qHTS Validation Assay for Inhibitors of Ubiquitin-specific Protease USP2a Using CHOP2 as the Reporter (AID 463106)
In short: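 Inhibition is expressed relative to NEM as the full-inhibition control, with concentration-response curves classed by fit quality, magnitude and activity. Enzyme (USP2 core, 10nM) meets 25nM Ub-CHOP2 after compound preincubation; readings are taken at 60min.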

[2] = target: DNA polymerase III PolC-type (Bacillus subtilis (strain 168)) (UniProt P13267); experiment: qHTS Validation Assay for the Inhibitors of DNA Replication in Gram-Positive Bacteria (AID 485295); also: potency is read from the fitted curve at half-maximal effect
In short: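 Primed replication of single-stranded M13Gori by a four-protein B. subtilis holoenzyme is measured at room temperature. Double-stranded product is quantified by PicoGreen fluorescence after an EDTA stop; inhibition is scaled between DMSO and EDTA controls.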

[3] = target: Tumor susceptibility gene 101 protein (Homo sapiens) (UniProt Q99816); experiment: qHTS Validation Assay for Iinhibitors of HIV-1 Budding by Blocking the Interaction of PTAP/TSG101 (AID 485342; calls by dose curve)
Tumor susceptibility gene 101 protein (Homo sapiens), sequence (Q99816 whole entry, looked up, the tested form may be a part): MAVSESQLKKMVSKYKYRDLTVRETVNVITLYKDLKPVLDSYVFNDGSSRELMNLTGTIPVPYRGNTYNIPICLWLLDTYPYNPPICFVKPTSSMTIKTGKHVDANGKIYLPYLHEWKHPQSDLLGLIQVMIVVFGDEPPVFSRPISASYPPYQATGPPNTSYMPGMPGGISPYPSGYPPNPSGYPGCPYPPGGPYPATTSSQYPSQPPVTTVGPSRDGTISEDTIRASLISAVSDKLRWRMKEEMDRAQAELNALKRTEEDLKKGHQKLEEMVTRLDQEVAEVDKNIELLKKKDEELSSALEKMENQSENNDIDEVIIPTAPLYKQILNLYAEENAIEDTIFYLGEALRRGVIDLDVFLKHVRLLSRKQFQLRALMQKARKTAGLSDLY
In short: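 Fluorescence anisotropy measured PTAP-Tsg101 interaction. Final concentrations were 10 uM protein domain and 50 nM labeled peptide, equilibrated 20 min at room temperature.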

[4] = target: Beta-2 adrenergic receptor (Homo sapiens) (UniProt P07550); experiment: qHTS validation assay of beta-arrestin-biased ligands of beta2-adrenergic receptor (AID 485366)
Beta-2 adrenergic receptor (Homo sapiens), sequence (P07550 whole entry, looked up): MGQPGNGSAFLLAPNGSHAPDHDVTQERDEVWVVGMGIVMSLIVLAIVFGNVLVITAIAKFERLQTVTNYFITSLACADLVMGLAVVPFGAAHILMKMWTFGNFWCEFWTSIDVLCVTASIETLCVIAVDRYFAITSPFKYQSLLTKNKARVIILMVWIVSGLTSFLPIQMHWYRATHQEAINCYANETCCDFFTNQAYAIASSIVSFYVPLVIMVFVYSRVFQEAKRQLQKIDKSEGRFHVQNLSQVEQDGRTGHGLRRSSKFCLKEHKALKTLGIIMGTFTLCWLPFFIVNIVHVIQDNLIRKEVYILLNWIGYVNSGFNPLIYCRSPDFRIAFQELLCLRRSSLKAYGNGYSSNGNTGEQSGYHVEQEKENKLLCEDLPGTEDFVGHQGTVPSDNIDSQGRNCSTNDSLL
In short: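 Agonism was measured as beta-arrestin recruitment to recombinant beta2-AR, releasing tTA to drive luciferase. Cells were exposed for 18 hr at 37 degrees C to a series up to 46 microM. %Activity from corrected luminescence gave concentration-response curves.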

[5] = Quantitative high throughput screen for delayed death inhibitors of the malarial parasite plastid, 96 hour incubation (AID 488745); also: nearly all actives have a fitted effect of over 70% in size; also: potency is read from the fitted curve at half-maximal effect
In short: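 Decreased firefly luciferase luminescence indicates inhibited growth of reporter-integrated P. falciparum after two generations (96 h, 37 C, 5% CO2). Infected erythrocytes at 0.1% parasitemia, 2% hematocrit, in Albumax-supplemented RPMI 1640.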

[6] = Quantitative high throughput screen for delayed death inhibitors of the malarial parasite plastid, 48 hour incubation (AID 488752); also: nearly all actives have a fitted effect of over 65% in size; also: potency is read from the fitted curve at half-maximal effect
In short: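 One-generation (48 h) growth assay: a decrease in luciferase signal from an integrated reporter in P. falciparum-infected red cells (0.1% parasitemia, 2% hematocrit) after compound exposure at 37 C indicates parasite inhibition.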

[7] = target: Thioredoxin reductase 1, cytoplasmic (Rattus norvegicus) (UniProt O89049); experiment: qHTS Assay for Inhibitors of Mammalian Selenoprotein Thioredoxin Reductase 1 (TrxR1) (AID 488773); details: Potency: inhibition;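 also: drop in NADPH fluorescence over an 8 min run after selenite addition; series mostly up to about 57 µM; nearly all actives have a fitted effect of over 40% in size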
In short: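 Inhibition is scored from the loss of NADPH fluorescence between first and last reads of an 8-min kinetic run. Selenite (400 uM) was the substrate, added after 15 min compound preincubation at room temperature.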

[8] = target: Flap endonuclease 1 (Homo sapiens) (UniProt P39748); experiment: qHTS Validation Assay for the Inhibitors of Human Flap endonuclease 1 (FEN1) (AID 488816)
Flap endonuclease 1 (Homo sapiens), sequence (P39748 whole entry, looked up): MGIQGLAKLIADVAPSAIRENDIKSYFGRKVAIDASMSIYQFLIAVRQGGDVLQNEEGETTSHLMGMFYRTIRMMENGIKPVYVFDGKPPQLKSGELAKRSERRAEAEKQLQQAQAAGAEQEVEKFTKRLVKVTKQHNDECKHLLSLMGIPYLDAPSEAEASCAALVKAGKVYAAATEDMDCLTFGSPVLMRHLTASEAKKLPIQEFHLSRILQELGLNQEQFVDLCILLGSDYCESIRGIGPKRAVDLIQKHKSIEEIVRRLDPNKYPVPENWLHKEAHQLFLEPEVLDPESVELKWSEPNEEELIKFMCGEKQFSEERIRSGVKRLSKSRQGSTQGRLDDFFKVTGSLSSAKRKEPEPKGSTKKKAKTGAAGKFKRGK
In short: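 Steps: add FEN1 (10 nM reagent) or buffer only; pin compounds; hold 15 min at room temperature; start with substrate, 50 nM final; read at 0 and 15 min; correct, normalize and fit a four-parameter Hill curve.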

[9] = target: M-phase phosphoprotein 8 (Homo sapiens) (UniProt Q99549); experiment: qHTS Validation Assay for Inhibitors for MPP8 Chromodomain Interactions with Methylated Histone Tails (AID 488949); also: nearly all actives have a fitted effect of over 55% in size; also: potency is read from the fitted curve at half-maximal effect
M-phase phosphoprotein 8 (Homo sapiens), sequence (Q99549 whole entry, looked up): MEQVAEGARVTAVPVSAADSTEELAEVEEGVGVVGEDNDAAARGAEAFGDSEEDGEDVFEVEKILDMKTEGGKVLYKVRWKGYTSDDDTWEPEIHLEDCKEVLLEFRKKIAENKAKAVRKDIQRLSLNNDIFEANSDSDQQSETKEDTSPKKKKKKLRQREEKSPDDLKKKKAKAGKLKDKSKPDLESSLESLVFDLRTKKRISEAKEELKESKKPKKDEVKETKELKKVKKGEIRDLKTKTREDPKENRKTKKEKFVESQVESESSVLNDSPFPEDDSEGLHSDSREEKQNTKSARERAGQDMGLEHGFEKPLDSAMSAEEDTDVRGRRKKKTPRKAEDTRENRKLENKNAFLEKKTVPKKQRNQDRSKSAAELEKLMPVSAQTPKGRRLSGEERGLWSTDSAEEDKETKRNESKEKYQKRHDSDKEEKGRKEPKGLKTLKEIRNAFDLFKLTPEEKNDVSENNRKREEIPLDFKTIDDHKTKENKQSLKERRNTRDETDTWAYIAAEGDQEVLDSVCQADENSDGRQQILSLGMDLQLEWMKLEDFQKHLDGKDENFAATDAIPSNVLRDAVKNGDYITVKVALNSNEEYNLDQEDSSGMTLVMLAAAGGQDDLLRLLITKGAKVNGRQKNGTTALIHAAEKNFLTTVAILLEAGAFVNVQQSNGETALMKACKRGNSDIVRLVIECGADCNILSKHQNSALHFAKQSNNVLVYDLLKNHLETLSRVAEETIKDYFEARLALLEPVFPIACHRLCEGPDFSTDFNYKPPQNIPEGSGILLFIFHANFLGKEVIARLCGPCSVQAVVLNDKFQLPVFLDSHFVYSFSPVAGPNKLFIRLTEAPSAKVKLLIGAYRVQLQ
In short: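 Disruption of the preformed MPP8–trimethyl-H3K9 peptide complex (both 50 nM, 30 min, RT) is measured after 30 min compound exposure, using AlphaScreen proximity beads; aurintricarboxylic acid titration serves as plate control.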

[10] = target: Methanococcus maripaludis chaperonin (MmCpn) (UniProt Q6LX38); experiment: High-Throughput Screening for Modulators of Cytosolic Chaperonin Activity: MmCpn Primary Screen (AID 488978);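 also: 50 nM MmCpn enzyme hydrolysing 30 µM ATP at 37 °C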
Methanococcus maripaludis chaperonin (MmCpn), sequence (Q6LX38 1-543): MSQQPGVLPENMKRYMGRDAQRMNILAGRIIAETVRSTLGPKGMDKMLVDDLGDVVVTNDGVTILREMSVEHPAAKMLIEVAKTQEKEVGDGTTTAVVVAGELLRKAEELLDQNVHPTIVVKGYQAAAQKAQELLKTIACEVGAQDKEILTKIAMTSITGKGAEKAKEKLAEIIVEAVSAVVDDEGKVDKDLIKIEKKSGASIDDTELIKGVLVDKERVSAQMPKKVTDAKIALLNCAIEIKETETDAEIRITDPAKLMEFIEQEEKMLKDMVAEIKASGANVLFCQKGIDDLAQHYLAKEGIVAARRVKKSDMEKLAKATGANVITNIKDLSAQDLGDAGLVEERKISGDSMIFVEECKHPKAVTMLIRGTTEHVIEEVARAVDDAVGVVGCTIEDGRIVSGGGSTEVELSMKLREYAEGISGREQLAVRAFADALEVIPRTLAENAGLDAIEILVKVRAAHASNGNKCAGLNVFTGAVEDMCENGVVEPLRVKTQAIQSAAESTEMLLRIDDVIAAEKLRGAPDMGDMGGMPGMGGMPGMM
In short: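 Measures ATPase turnover of the M. maripaludis chaperonin (50 nM final) against 30 uM ATP over 10 min at 37C, with compound added 5 min beforehand at room temperature. ADP is quantified by HTRF immunodetection.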

[11] = target: Thyrotropin receptor (Homo sapiens) (UniProt P16473); experiment: qHTS Assay for Antagonists of the Thyroid Stimulating Hormone Receptor (AID 488980); also: series mostly up to about 58 µM
Thyrotropin receptor (Homo sapiens), sequence (P16473 whole entry, looked up): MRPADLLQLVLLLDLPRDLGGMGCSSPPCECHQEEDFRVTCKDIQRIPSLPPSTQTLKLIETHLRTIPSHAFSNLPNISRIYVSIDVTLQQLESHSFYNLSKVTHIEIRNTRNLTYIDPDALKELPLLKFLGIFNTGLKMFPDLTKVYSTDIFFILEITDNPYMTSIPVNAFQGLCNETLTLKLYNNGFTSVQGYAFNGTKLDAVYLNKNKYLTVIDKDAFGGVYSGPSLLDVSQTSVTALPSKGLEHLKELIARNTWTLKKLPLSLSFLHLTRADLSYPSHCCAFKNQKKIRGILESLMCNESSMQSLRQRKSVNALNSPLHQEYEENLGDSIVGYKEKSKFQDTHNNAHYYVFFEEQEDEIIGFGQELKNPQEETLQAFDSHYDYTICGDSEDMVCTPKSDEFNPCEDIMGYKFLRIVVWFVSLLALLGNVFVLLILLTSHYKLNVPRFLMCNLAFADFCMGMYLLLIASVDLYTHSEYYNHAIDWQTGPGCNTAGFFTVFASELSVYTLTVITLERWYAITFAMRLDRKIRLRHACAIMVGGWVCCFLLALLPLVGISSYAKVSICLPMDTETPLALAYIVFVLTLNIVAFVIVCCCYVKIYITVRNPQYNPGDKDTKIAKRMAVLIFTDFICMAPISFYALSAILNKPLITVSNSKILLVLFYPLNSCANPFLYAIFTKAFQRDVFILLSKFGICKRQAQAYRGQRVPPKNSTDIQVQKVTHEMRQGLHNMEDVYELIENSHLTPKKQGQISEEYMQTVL
In short: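 Cells expressing human TSHR (HEK293) are dispensed in HBSS/HEPES containing 70 uM RO 20-1724, compound is added, then TSH at EC80 (4 nM final). Antibody in lysis buffer follows, 30 minutes at room temperature before HTRF detection.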

[12] = target: D(1A) dopamine receptor (Homo sapiens) (UniProt P21728); experiment: HTS Assay for Allosteric Agonists of the Human D1 Dopamine Receptor: Primary Screen for Agonists (AID 488981)
D(1A) dopamine receptor (Homo sapiens), sequence (P21728 whole entry, looked up): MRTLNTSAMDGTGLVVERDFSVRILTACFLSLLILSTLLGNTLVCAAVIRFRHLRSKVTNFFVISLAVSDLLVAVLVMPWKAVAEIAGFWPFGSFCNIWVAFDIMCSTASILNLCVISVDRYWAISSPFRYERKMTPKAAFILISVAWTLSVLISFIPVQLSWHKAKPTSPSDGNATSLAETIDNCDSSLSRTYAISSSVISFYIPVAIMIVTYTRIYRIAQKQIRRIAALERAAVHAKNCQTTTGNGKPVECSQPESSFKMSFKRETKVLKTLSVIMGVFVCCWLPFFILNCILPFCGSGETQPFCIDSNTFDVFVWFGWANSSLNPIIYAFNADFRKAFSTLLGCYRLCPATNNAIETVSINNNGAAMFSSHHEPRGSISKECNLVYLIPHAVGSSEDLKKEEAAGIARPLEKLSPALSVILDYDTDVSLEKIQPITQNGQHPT
In short: (§1)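 Tetracycline-induced HEK293 T-REx cells force-coupled to calcium signalling were incubated overnight at 30 C and dye-loaded at room temperature. Calcium flux over 180 s after compound addition flagged agonists; a further 180 s read after EC20 dopamine flagged potentiators.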

[13] = target: D(1A) dopamine receptor (Homo sapiens) (UniProt P21728); experiment: HTS Assay for Allosteric Agonists of the Human D1 Dopamine Receptor: Primary Screen for Potentiators (AID 488982)
In short: as §1

[14] = target: ATP-dependent 6-phosphofructokinase (Trypanosoma brucei brucei) (UniProt O15648); experiment: qHTS Validation Assay to Find Inhibitors of T. brucei phosphofructokinase (AID 485368); details: outcome: dose series up to 57.5 µM
In short: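 ADP-Glo luminescence, two-step: residual ATP depleted, then ADP converted to ATP for luciferase. Enzyme 1.25 nM, F6P 0.5 mM, ATP 0.1 mM, pH 8.0 TEA buffer, 45 min RT. Curves fitted and classed by quality and efficacy.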

[15] = target: Chromobox protein homolog 1 (Homo sapiens) (UniProt P83916); experiment: qHTS Validation Assay for Inhibitors of HP1-beta Chromodomain Interactions with Methylated Histone Tails (AID 488953); also: nearly all actives have a fitted effect of over 50% in size; also: potency is read from the fitted curve at half-maximal effect
Chromobox protein homolog 1 (Homo sapiens), sequence (P83916 whole entry, looked up): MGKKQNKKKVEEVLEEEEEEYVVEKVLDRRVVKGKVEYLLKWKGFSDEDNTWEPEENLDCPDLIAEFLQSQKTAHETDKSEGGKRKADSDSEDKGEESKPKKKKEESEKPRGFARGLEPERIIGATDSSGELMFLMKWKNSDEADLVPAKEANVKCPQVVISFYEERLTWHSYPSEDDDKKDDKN
In short: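 AlphaScreen proximity signal from streptavidin donor and nickel chelate acceptor beads (final 10 ug/mL) after 30 min dark incubation. Compounds had 30 min at room temperature with preformed complex of 50 nM HP1-beta and 50 nM b-H3(1-18)K9me3 in PBS pH 7.4 with 0.01% Tween-20.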

[16] = target: Transient receptor potential cation channel subfamily V member 1 (Homo sapiens) (UniProt Q8NER1); experiment: HTS Assay for Compounds that Act as Enhancers of the Vanilloid Receptor 1 (AID 488979)
Transient receptor potential cation channel subfamily V member 1 (Homo sapiens), sequence (Q8NER1 whole entry, looked up): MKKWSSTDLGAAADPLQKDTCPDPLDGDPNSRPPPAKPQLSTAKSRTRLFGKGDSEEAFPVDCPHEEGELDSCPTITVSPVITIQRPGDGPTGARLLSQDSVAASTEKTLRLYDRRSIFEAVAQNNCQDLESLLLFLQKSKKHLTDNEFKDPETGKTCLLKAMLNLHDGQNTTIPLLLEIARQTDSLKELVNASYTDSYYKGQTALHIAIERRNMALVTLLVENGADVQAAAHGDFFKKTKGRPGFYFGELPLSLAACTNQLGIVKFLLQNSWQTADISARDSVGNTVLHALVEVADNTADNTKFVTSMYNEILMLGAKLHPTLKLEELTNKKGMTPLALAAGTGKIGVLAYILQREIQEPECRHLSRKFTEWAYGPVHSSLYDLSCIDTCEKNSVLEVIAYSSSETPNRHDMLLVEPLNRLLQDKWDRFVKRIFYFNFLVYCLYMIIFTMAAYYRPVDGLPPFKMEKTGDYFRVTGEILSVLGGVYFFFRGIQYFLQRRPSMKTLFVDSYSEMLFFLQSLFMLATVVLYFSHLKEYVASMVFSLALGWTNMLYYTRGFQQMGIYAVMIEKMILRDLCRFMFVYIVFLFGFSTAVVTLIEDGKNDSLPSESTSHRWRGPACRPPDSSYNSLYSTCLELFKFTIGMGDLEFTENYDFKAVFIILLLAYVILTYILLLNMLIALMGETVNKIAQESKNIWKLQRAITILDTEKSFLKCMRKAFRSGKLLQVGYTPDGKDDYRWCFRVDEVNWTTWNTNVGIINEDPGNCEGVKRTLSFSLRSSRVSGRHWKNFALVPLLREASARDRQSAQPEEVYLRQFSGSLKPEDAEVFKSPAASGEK
In short: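 TRPV1-expressing cells loaded with Fluo-8 calcium dye; compounds added and calcium influx read kinetically for 3 min (agonist phase), then capsaicin at EC20 added and read 2 min more for enhancement. Fluorescence ex 480/em 520 nm.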

[17] = qHTS Validation Assay to Find Inhibitors of Chronic Active B-Cell Receptor Signaling (AID 485345; active = well fitted curve in the direction sought with a large enough effect in the main read-out, with a control signal flat, not every such curve was filed as active)
In short: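 TMD8 ABC-DLBCL cells with dox-inducible green luciferase–IκBα fusion and red native luciferase; compounds 46 uM–3 nM, 4 h at 37C with doxycycline in 0.5% FBS IMDM. Green/red ratio normalized to basal and 10 uM MG-132.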

[18] = target: Thioredoxin reductase 1, cytoplasmic (Rattus norvegicus) (UniProt O89049); experiment: qHTS Assay for Substrates of Mammalian Selenoprotein Thioredoxin Reductase 1 (TrxR1) (AID 488772);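 also: series mostly up to about 57 µM; a drop in NADPH fluorescence below the no-compound background marks a TrxR1 substrate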
In short: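 In this dual-purpose format, potential substrates are identified from the first fluorescence read after selenite addition, not from the 8-minute delta. Rat enzyme is preincubated with NADPH and then with compound at ~22 deg C.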

[19] = target: D(1A) dopamine receptor (Homo sapiens) (UniProt P21728); experiment: HTS Assay for Allosteric Agonists of the Human D1 Dopamine Receptor: Primary Screen for Antagonists (AID 488983);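 also: calcium flux response to an EC80 dopamine challenge measured with no-wash dye; nearly all actives have a fitted effect of over 65% in size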; also: potency is read from the fitted curve at half-maximal effect
In short: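 Calcium-flux read-out in inducible HEK293 T-REx cells expressing D1, dye-loaded 30–90 min at room temperature. Kinetic reads: 180 s after compound (agonist phase), then 180 s after an EC80 dopamine challenge.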

Row | SMILES | outcome [1] | Potency [2] | outcome [3] | outcome [4] | Potency [5] | Potency [6] | Potency [7] | Potency [8] | Potency [9] | outcome [10] | outcome [11] | Potency [12] | Potency [13] | outcome [14] | Potency [15] | outcome [16] | Potency [17] | outcome [18] | Potency [19]
1 | c1cc(CN2CCCCC2)cc(OCCCNc2nc3ccccc3s2)c1 | inactive | inactive | inactive | inactive | 2.94 µM (active) | 8.28 µM (active) | inactive | inactive | inactive | inactive | inactive | inactive | inactive |  |  |  |  |  | 
2 | O=C1NCN(c2ccccc2)C12CCN(CCCC(c1ccc(F)cc1)c1ccc(F)cc1)CC2 | inactive | inactive | inactive | inactive |  |  | inactive | inactive | 14.1 µM (active) | inactive | inactive | inactive | inactive | inactive | 39.8 µM (active) | inactive |  |  | 
3 | CN1C[C@H](C(=O)N[C@]2(C)O[C@@]3(O)[C@@H]4CCCN4C(=O)[C@H](Cc4ccccc4)N3C2=O)C[C@@H]2c3cccc4[nH]cc(c34)C[C@H]21 | inactive | inactive | inactive | inactive |  |  | inactive | inactive |  | inactive |  |  |  | inactive |  |  | inactive |  | 
4 | Cc1ccc(/C(=C\CN2CCCC2)c2ccccn2)cc1 | inactive | inactive | inactive | inactive |  | inactive | inactive |  |  | inactive | inactive |  | inactive | inactive | inactive |  | inactive | inactive | inactive
5 | Cc1cccc(C)c1NC(=O)C(C)N (centres undefined) |  | inactive | inactive | inactive |  |  | inactive | inactive | inactive | inactive |  | inactive | inactive |  | inactive |  | inactive |  | inactive
6 | C[n+]1cc2c3c(ccc2c2ccc4cc5c(cc4c21)OCO5)OCO3 | inactive | 8.44 µM (active) |  | inactive |  |  |  | inactive | 31.6 µM (active) and inactive | inactive |  | inactive | inactive |  | inactive |  |  |  | inactive
7 | CCCCNc1ccc(C(=O)OCCN(C)C)cc1 | inactive | inactive | inactive | inactive |  | inactive | inactive | inactive | inactive | inactive | inactive | inactive | inactive | inactive | inactive | inactive | inactive | inactive | inactive
8 | C(=C\c1ccccc1)/CN1CCN(C(c2ccccc2)c2ccccc2)CC1 | inactive | inactive | inactive | inactive | inactive | inactive | inactive | inactive | inactive | inactive | inactive | inactive | inactive |  |  |  | inactive | inactive | inactive
9 | CCC(=O)c1ccc2c(c1)N(CCCN(C)C)c1ccccc1S2 | inactive | inactive | inactive | inactive |  |  |  | inactive | inactive | inactive |  | inactive | inactive | inactive |  |  | inactive |  | 0.891 µM (active)
10 | NC(N)=NC(=O)Cc1c(Cl)cccc1Cl | inactive | inactive | inactive | inactive | 5.22 µM (active) |  | inactive | inactive | inactive | inactive | inactive | inactive | inactive | inactive | inactive | inactive |  | inactive | 
